Structures are written as SMILES. About 590 (0.18%) of roughly 330,000 compounds were called active. Shown is part of a subset that was picked to be rich in actives. A number with no mark means an inactive call.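 How the source made its calls: active means superoxide response under a set limit, about three screen SD below normal (cut at about 65% in these data); inactive means the rest.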

This experiment is described as follows: yeast aging ROS inhibitors as calorie-restriction mimetics – HTS, primary screen (AID 2690).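 Further: yeast aged for seven days with compound at 30 °C before DHE staining; 100% = average MFI of all compound-treated wells on the plate with controls excluded.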 To be noted: S. cerevisiae aged cells, superoxide DHE fluorescence; at 10 µM; stronger effect = lower value.
On to `COCCN(C(=O)CCC(=O)Nc1nccs1)C(C(=O)NC(C)(C)C)c1ccc(Cl)cc1` (stereo unspecified), for which the superoxide response (% of plate mean) was 87.1%.

Turning to `CCCCNC(=O)C1CCCN(S(=O)(=O)c2ccc(S(=O)(=O)NCC(C)C)cc2)C1` (stereo unspecified), the superoxide response (% of plate mean) was 102%.

With `Cc1cccc2c1cnn2C(=O)CCC(=O)NC1CCCCC1`, the superoxide response (% of plate mean) was 82.7%.

Regarding `CCc1ccccc1N(CC(=O)NCC1CCCO1)C(=O)CCC(=O)Nc1nccs1` (stereo unspecified), the superoxide response (% of plate mean) was 88%.

Consider `CCOC(=O)NNC(=O)c1ccc(Cl)cc1`, for which the superoxide response (% of plate mean) was 96.8%.

With `COc1cccc(NC(=O)NCCN2CCCCC2)c1`, the superoxide response (% of plate mean) is 34.4% (active).

Regarding `COc1cc(N2C(=O)c3ccccc3C2=O)c(Cl)cc1C(=O)OCC(=O)N1CCOCC1`, the superoxide response (% of plate mean) is 106%.

Consider `CNC(=O)c1cc2c(ccc3ccccc32)oc1=N`, for which the superoxide response (% of plate mean) was 90%.

Consider `COc1ccc(/C=C(/CC(=O)Nc2ccc(C)cc2)c2nc3ccccc3s2)cc1`, for which the superoxide response (% of plate mean) is 97.7%.

On to `O=C(Nc1ccc(Cl)c(Cl)c1)c1ccccc1NC(=O)C1CC=CCC1C(=O)O` (stereo unspecified), for which the superoxide response (% of plate mean) is 128%.

In the case of `O=C(NCc1ccc(F)cc1)C1CCC(CNc2c(N3CCOCC3)c(=O)c2=O)CC1` (stereo unspecified), the superoxide response (% of plate mean) was 96.9%.

On to `COc1cccc(NC(=O)Cn2c3ccc(F)cc3c3nc4n(c(=O)c32)CCS4)c1`, for which the superoxide response (% of plate mean) is 82.6%.

`O=C(Nc1ccccc1N1CCCC1)c1ccc(F)c(S(=O)(=O)N2CCOCC2)c1`: the superoxide response (% of plate mean) was 85.3%.

For `Cc1ccc(C(=O)O)cc1-c1ccc(/C=C2\SC(=O)N(CC(=O)Nc3ccc4c(c3)OCO4)C2=O)o1`, the superoxide response (% of plate mean) was 114%.

As to `Nc1nnn(CC(=O)N/N=C/c2ccccc2)n1`, the superoxide response (% of plate mean) was 65% (active).

In the case of `COc1ccc(CCNC(=O)Cc2ccc(C)cc2)cc1OC`, the superoxide response (% of plate mean) is 102%.

Consider `CC(C)=NN1C(=O)c2ccccc2NC1(C)C`, for which the superoxide response (% of plate mean) was 102%.

As for `O=C(NC1CCN(Cc2ccccc2)CC1)c1ccc(Oc2cc(Cl)cc(Cl)c2)o1`, the superoxide response (% of plate mean) was 87.6%.

As for `CCOc1ccccc1NC(=O)C1CCCN(C(=O)Nc2ccccc2)C1` (stereo unspecified), the superoxide response (% of plate mean) was 92.4%.

Consider `Cc1ccccc1NC(=O)NCC1CCN(Cc2cccc(Cl)c2)CC1`, for which the superoxide response (% of plate mean) is 36.3% (active).

Regarding `COc1ccc(NC(=O)c2cc([N+](=O)[O-])ccc2NC(=O)CNC2CCCCC2C)c(OC)c1` (stereo unspecified), the superoxide response (% of plate mean) is 111%.

On to `NC(=O)CSc1c[nH]c2ccccc12`, for which the superoxide response (% of plate mean) was 97.2%.

Take `Cc1nc([N+](=O)[O-])cn1CC(=O)Nc1ccc(Cl)cc1`: the superoxide response (% of plate mean) is 104%.

For `CC(=O)NC1=NN(C(C)=O)C(C)(c2ccc(Cl)s2)S1` (stereo unspecified), the superoxide response (% of plate mean) is 102%.

Turning to `Cc1c(C(=O)OCC(=O)N(CCC#N)c2ccccc2)oc2c1ccc1ccccc12`, the superoxide response (% of plate mean) is 86.3%.

With `Cc1cccc(CN2CCC(CNC(=O)Nc3ccc(F)c(Cl)c3)CC2)c1`, the superoxide response (% of plate mean) is 92.6%.

Regarding `COc1ccc(C(=O)Nc2ccc(C3(C#N)CCCC3)cc2)cc1OC`, the superoxide response (% of plate mean) is 87.6%.

Take `CCNC(=S)Nc1cccc(Cl)c1C`: the superoxide response (% of plate mean) is 97.2%.

Consider `CC[C@@H]1CCCCc2ccccc2[C@@H](C(=O)C[C@H](O)CC(C)=O)OC1=O`, for which the superoxide response (% of plate mean) was 98.3%.

On to `O=C(Nc1ccncc1)c1ccc([N+](=O)[O-])cc1Cl`, for which the superoxide response (% of plate mean) was 103%.

On to `COc1ccc(C(CCNCc2ccccc2F)c2ccc(F)cc2)cc1` (stereo unspecified), for which the superoxide response (% of plate mean) was 97%.

For the compound `Cc1cc(=O)n(C)c(=O)n1CCCNc1ccccc1`, the superoxide response (% of plate mean) is 84.6%.

For `COc1ccc(CN(C)C(=O)Cc2c[nH]c3ccccc23)c(OC)c1OC`, the superoxide response (% of plate mean) was 99.6%.

On to `Cc1ccc(-n2cnc3ncnc(-c4ccccc4)c32)cc1`, for which the superoxide response (% of plate mean) was 108%.

`CCOC(=O)CNc1nc(Cl)nc(Nc2ccccc2)n1`: the superoxide response (% of plate mean) is 114%.

As for `NS(=O)(=O)c1ccc(CCNC(=O)CN2C(=O)c3ccccc3S2(=O)=O)cc1`, the superoxide response (% of plate mean) was 111%.

With `O=C(OC1CCCCC1=O)c1cccc(S(=O)(=O)NCc2ccccc2)c1` (stereo unspecified), the superoxide response (% of plate mean) is 91.2%.

On to `O=C(O)C1CCN(S(=O)(=O)N2CCOCC2)CC1`, for which the superoxide response (% of plate mean) is 126%.

For the compound `N#Cc1cccc(NC(=O)CN2CCCCCC2)c1`, the superoxide response (% of plate mean) was 94.7%.

As for `O=C(NC1CCCC1)C1CC(=O)N(c2ccc(F)cc2)C1` (stereo unspecified), the superoxide response (% of plate mean) was 96.9%.

`Cc1ccc(C23CC4CC(CC(C(=O)NCC(=O)O)(C4)C2)C3)cc1`: the superoxide response (% of plate mean) was 62.1% (active).

For the compound `O=C(NNC(=O)C1C2CCC(C2)C1C(=O)O)c1ccc(Cl)cc1` (stereo unspecified), the superoxide response (% of plate mean) is 97.2%.

Consider `COc1cc(C(=S)N2CCOCC2)cc(OC)c1OC(=O)c1cc([N+](=O)[O-])c(C)c([N+](=O)[O-])c1`, for which the superoxide response (% of plate mean) was 113%.

As for `CCCC(C)C(=O)OCC(=O)Nc1c(Br)cc(C)cc1Br` (stereo unspecified), the superoxide response (% of plate mean) was 65.3% (active).

`NS(=O)(=O)c1ccc(NC(=O)/C=C/c2ccccc2Cl)cc1`: the superoxide response (% of plate mean) is 92.5%.

With `O=C(NNC(=O)c1cc(S(=O)(=O)N2CCCCC2)ccc1Cl)c1ccccc1O`, the superoxide response (% of plate mean) was 95.4%.

For the compound `CCN(CC)N=Nc1cccc(NC(C)=O)c1`, the superoxide response (% of plate mean) was 96.8%.

Regarding `O=C(CCS(=O)(=O)c1ccc2c(c1)NC(=O)CS2)NCc1ccccc1Cl`, the superoxide response (% of plate mean) was 110%.

For `C=CCNC(=S)/N=c1/ccccn1Cc1ccccc1`, the superoxide response (% of plate mean) is 102%.

For the compound `COc1ccc(OC)c(NC(=O)Cc2cccs2)c1`, the superoxide response (% of plate mean) is 102%.

As for `Cn1c(CSCC(=O)Nc2ccccc2)nnc1SCc1ccccc1`, the superoxide response (% of plate mean) is 118%.

Consider `Cc1ccc(S(=O)(=O)NCCC(=O)NC2CCN(Cc3ccccc3)CC2)cc1`, for which the superoxide response (% of plate mean) is 93%.

For the compound `O=S(=O)(N1CCOCC1)N1CCN(c2ccccc2F)CC1`, the superoxide response (% of plate mean) is 90.5%.

With `Cc1ccc(C(=O)OCC(=O)NC(=O)Cc2ccccc2)c(O)c1`, the superoxide response (% of plate mean) was 110%.

`C[n+]1cc(-c2ccccc2)oc1-c1ccccc1`: the superoxide response (% of plate mean) is 96.2%.

`C#CCO[C@@H]1C[C@H](n2cnc3c(=O)[nH]c(NC(=O)C(C)C)nc32)O[C@@H]1CO`: the superoxide response (% of plate mean) was 101%.

Consider `COc1ccc(-c2nonc2NC(=O)c2oc3ccc(F)cc3c2C)cc1OC`, for which the superoxide response (% of plate mean) was 80.1%.

`CCCCCCn1cc(C(=O)O)c(=O)c2cc(F)c(N3CCCCC3)cc21`: the superoxide response (% of plate mean) was 91.2%.

For the compound `COc1ccc(-n2nnnc2-c2nc3ccccc3s2)cc1`, the superoxide response (% of plate mean) was 88.6%.

As for `COc1ccc(-c2c(-c3cc(OC)cc(OC)c3)n(C)c3ccc(-c4ccn[nH]4)cc23)cc1`, the superoxide response (% of plate mean) is 87%.

For `CN(C)c1ccc(C=NCCc2ccc(S(N)(=O)=O)cc2)cc1`, the superoxide response (% of plate mean) is 82.2%.

The values above are taken from PubChem BioAssay AID2690 (NMMLSC, 2010).
